The campaign covered roughly 5,500 compounds. About 2,000 (36%) were called active. Not shown: some 18% with an inconclusive outcome. Rule as the data show it: active = normalized growth mostly below about 0.91 (no sharp cut-off); inconclusive = no clear call, values can overlap the other calls; inactive = mostly above about 0.92. This is one part of the list.
Experiment: chemical genetic growth profiling, strain panel (AID 1159580);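 also: tested at 20 µM; growth read once vehicle control cultures reached saturation at 30 °C; 1 = growth at the plate median or of vehicle wells; lower values mean less growth of the strain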
Settings: growth OD

Measured: normalized growth

CC1(C)C[C@@H]2C(=O)CC[C@H]3O[C@]3(C)CC[C@H]21
inactive: S. cerevisiae deletion strains, locus YJR075W, strain HOC1, active compounds read low 1.01 | S. cerevisiae deletion strains, locus YKL009W, strain mrt4, active compounds read low 0.985 | S. cerevisiae deletion strains, locus YKL068W, active compounds read low 0.997 | S. cerevisiae deletion strains, locus YKL085W, strain MDH1 (second series), active compounds read low 0.996 | S. cerevisiae deletion strains, locus YKL085W, strain MDH1, active compounds read low 0.996 | S. cerevisiae deletion strains, locus YKL160W, strain elf1, active compounds read low 1.01 | S. cerevisiae deletion strains, locus YKL190W, strain CNB1, active compounds read low 1.01 | S. cerevisiae deletion strains, locus YKR001C, strain vps1, active compounds read low 0.994 | S. cerevisiae deletion strains, locus YKR026C, strain gcn3, active compounds read low 1.02 | S. cerevisiae deletion strains, locus YKR091W, strain srl3, active compounds read low 1.01 | S. cerevisiae deletion strains, locus YLL001W, strain dnm1, active compounds read low 0.985 | S. cerevisiae deletion strains, locus YLL026W, active compounds read low 1.01 | S. cerevisiae deletion strains, locus YLL041C, strain sdh2, active compounds read low 1.01 | S. cerevisiae deletion strains, locus YLR027C, strain aat2, active compounds read low 1.03 | S. cerevisiae deletion strains, locus YLR039C, strain RIC1, active compounds read low 1.07 | S. cerevisiae deletion strains, locus YLR058C, strain SHM2, active compounds read low 1.01 | S. cerevisiae deletion strains, locus YLR102C, strain apc9, active compounds read low 0.991 | S. cerevisiae deletion strains, locus YLR113W, strain HOG1, active compounds read low 0.951 | S. cerevisiae deletion strains, locus YLR221C, strain rsa3, active compounds read low 1.04 | S. cerevisiae deletion strains, locus YLR258W, strain gsy2, active compounds read low 0.995 | S. cerevisiae deletion strains, locus YLR262C, strain YPT6 (second series), active compounds read low 1.05 | S. cerevisiae deletion strains, locus YLR262C, strain YPT6, active compounds read low 1.06 | S. cerevisiae deletion strains, locus YLR268W, strain sec22, active compounds read low 0.992 | S. cerevisiae deletion strains, locus YLR320W, strain mms22, active compounds read low 1.04 | S. cerevisiae deletion strains, locus YLR330W, strain CHS5, active compounds read low 1.01 | S. cerevisiae deletion strains, locus YLR342W, strain FKS1 (second series), active compounds read low 0.987 | S. cerevisiae deletion strains, locus YLR342W, strain FKS1, active compounds read low 1.01 | S. cerevisiae deletion strains, locus YLR357W, strain rsc2, active compounds read low 1 | S. cerevisiae deletion strains, locus YLR370C, strain arc18, active compounds read low 1.01 | S. cerevisiae deletion strains, locus YLR371W, strain rom2, active compounds read low 0.998 | S. cerevisiae deletion strains, locus YLR384C, strain iki3, active compounds read low 1.03 | S. cerevisiae deletion strains, locus YLR418C, strain cdc73, active compounds read low 1.01 | S. cerevisiae deletion strains, locus YML016C, strain PPZ1, active compounds read low 1 | S. cerevisiae deletion strains, locus YML032C, strain rad52, active compounds read low 0.983 | S. cerevisiae deletion strains, locus YML120C, strain ndi1, active compounds read low 0.999 | S. cerevisiae deletion strains, locus YML124C, strain tub3, active compounds read low 0.995 | S. cerevisiae deletion strains, locus YMR058W, strain fet3, active compounds read low 1.03 | S. cerevisiae deletion strains, locus YMR078C, strain ctf18, active compounds read low 0.989 | S. cerevisiae deletion strains, locus YMR125W, strain sto1, active compounds read low 1.01 | S. cerevisiae deletion strains, locus YMR129W, active compounds read low 1.01 | S. cerevisiae deletion strains, locus YMR205C, strain PFK2, active compounds read low 1 | S. cerevisiae deletion strains, locus YMR223W, strain ubp8, active compounds read low 0.991 | S. cerevisiae deletion strains, locus YMR231W, strain pep5, active compounds read low 1.02 | S. cerevisiae deletion strains, locus YMR263W, strain SAP30, active compounds read low 1.02 | S. cerevisiae deletion strains, locus YMR307W, strain GAS1, active compounds read low 1.01 | S. cerevisiae deletion strains, locus YNL067W, strain RPL9B, active compounds read low 1.01 | S. cerevisiae deletion strains, locus YNL071W, strain lat1, active compounds read low 1.01 | S. cerevisiae deletion strains, locus YNL128W, strain TEP1, active compounds read low 1.02 | S. cerevisiae deletion strains, locus YNL153C, strain GIM3, active compounds read low 1.02 | S. cerevisiae deletion strains, locus YNL183C, strain NPR1, active compounds read low 0.905 | S. cerevisiae deletion strains, locus YNL209W, strain ssb2, active compounds read low 1.01 | S. cerevisiae deletion strains, locus YNL233W, strain BNI4, active compounds read low 1.02 | S. cerevisiae deletion strains, locus YNL248C, strain rpa49, active compounds read low 1.04 | S. cerevisiae deletion strains, locus YNL250W, strain rad50, active compounds read low 0.998 | S. cerevisiae deletion strains, locus YNL271C, strain bni1, active compounds read low 0.997 | S. cerevisiae deletion strains, locus YNL298W, strain CLA4, active compounds read low 0.996 | S. cerevisiae deletion strains, locus YNL307C, strain MCK1, active compounds read low 0.99 | S. cerevisiae deletion strains, locus YNL322C, strain KRE1 (second series), active compounds read low 1 | S. cerevisiae deletion strains, locus YNL322C, strain KRE1, active compounds read low 1.01 | S. cerevisiae deletion strains, locus YNR049C, strain mso1, active compounds read low 1.02 | S. cerevisiae deletion strains, locus YNR052C, strain pop2, active compounds read low 0.999 | S. cerevisiae deletion strains, locus YOL006C, strain TOP1, active compounds read low 1.07 | S. cerevisiae deletion strains, locus YOL012C, strain htz1 1.57 | S. cerevisiae deletion strains, locus YOL147C, strain pex11, active compounds read low 0.997 | S. cerevisiae deletion strains, locus YOR001W, strain rrp6, active compounds read low 1.02 | S. cerevisiae deletion strains, locus YOR061W, strain CKA2, active compounds read low 1.01 | S. cerevisiae deletion strains, locus YOR069W, strain VPS5, active compounds read low 1 | S. cerevisiae deletion strains, locus YOR070C, strain gyp1, active compounds read low 1.02 | S. cerevisiae deletion strains, locus YOR080W, strain dia2, active compounds read low 1.03 | S. cerevisiae deletion strains, locus YOR083W, strain WHI5, active compounds read low 1.01 | S. cerevisiae deletion strains, locus YOR106W, strain vam3, active compounds read low 0.995 | S. cerevisiae deletion strains, locus YOR136W, strain idh2, active compounds read low 0.996 | S. cerevisiae deletion strains, locus YOR144C, strain elg1, active compounds read low 0.995 | S. cerevisiae deletion strains, locus YOR184W, strain ser1, active compounds read low 0.962 | S. cerevisiae deletion strains, locus YOR231W, strain MKK1, active compounds read low 0.947 | S. cerevisiae deletion strains, locus YOR265W, strain rbl2, active compounds read low 1.03 | S. cerevisiae deletion strains, locus YOR270C, strain vph1, active compounds read low 1.07 | S. cerevisiae deletion strains, locus YOR290C, strain snf2, active compounds read low 0.995 | S. cerevisiae deletion strains, locus YOR316C, strain cot1, active compounds read low 0.992 | S. cerevisiae deletion strains, locus YPL051W, strain arl3, active compounds read low 1 | S. cerevisiae deletion strains, locus YPL055C, strain LGE1, active compounds read low 1.04 | S. cerevisiae deletion strains, locus YPL078C, strain atp4, active compounds read low 0.992 | S. cerevisiae deletion strains, locus YPL106C, strain sse1, active compounds read low 0.984 | S. cerevisiae deletion strains, locus YPL240C, strain hsp82, active compounds read low 1.02 | S. cerevisiae deletion strains, locus YPL241C, strain CIN2, active compounds read low 1.01 | S. cerevisiae deletion strains, locus YPL256C, strain CLN2, active compounds read low 0.983 | S. cerevisiae deletion strains, locus YPR119W, strain clb2, active compounds read low 0.992 | S. cerevisiae deletion strains, locus YPR141C, strain kar3, active compounds read low 0.991 | S. cerevisiae deletion strains, locus YPR163C, strain tif3, active compounds read low 0.998 | S. cerevisiae deletion strains, locus YPR167C, strain met16, active compounds read low 0.995 | S. cerevisiae deletion strains, strain wtn01, active compounds read low 0.989 | S. cerevisiae strains, strain wild type, active compounds read low 1.01

— PubChem BioAssay AID1159580 (chemical genetic matrix, 2015)
